The nature of experiment [1]: High-throughput drug toxicity screening in the BPDCN cell line Gen2.2 (AID 1224824; call rule not given here;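 note: cells exposed to compounds for 48 h before reading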). Particulars: Gen2.2 BPDCN cells; at 45.8 µM (top of the series). In outline:
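Readout is ATP luminescence from Gen2.2 cells after two days of drug exposure in serum-containing medium at 37 °C. Values express percent activity, with vehicle defining full signal and 9.2 uM bortezomib defining zero.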

Experiment [2] in a line: High-throughput drug toxicity screening in the BPDCN cell line Cal-1 (AID 1224825; call rule not given here). Particulars: Cal-1 BPDCN cell viability, qHTS; at 45.8 µM (top of the series). In outline:
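500 Cal-1 cells/well, RPMI + glutamine + 10% FBS (phenol red-free); cpd added by pin tool; 48 h, 37C, 5% CO2; CTG 15 min RT, lumi read. Normalised: DMSO 100%, bortezomib 9.2 uM 0%.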

Experiment [3] can be described thus: qHTS Screen of the MIPE 4.0 Collection Against Ewings Sarcoma (RDES) (AID 1259252). Note: nearly all actives have a fitted effect of over 35% in size. Note: potency is the fitted concentration of half-maximal effect. In outline:
(§1)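 CellTiter-Glo luminescence after 48 h compound exposure (titration) gave viability; percent activity used DMSO-treated cells as no inhibition and medium-only wells as full inhibition. Cells grown in RPMI/5% FBS, dosed 4 h post-seeding.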

Experiment [4] is described as follows: qHTS Screen of the MIPE 4.0 Collection Against Ewings Sarcoma (TC71) (AID 1259253). Note: nearly all actives have a fitted effect of over 40% in size. Note: potency is the fitted concentration of half-maximal effect. Put shortly:
as §1
On the technique in general: Quantitative high-throughput screening tests each substance at several concentrations.

The nature of experiment [5]: qHTS Screen of the MIPE 4.0 Collection Against Ewings Sarcoma (EW8) (AID 1259255).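 For viability: 100% = DMSO-treated cells and 0% = medium-only wells without cells.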 Note: nearly all actives have a fitted effect of over 35% in size. Note: potency is the fitted concentration of half-maximal effect. Put shortly: as §1
The nature of experiment [6]: P-glycoprotein substrates identified in KB-8-5-11 adenocarcinoma cell line, qHTS therapeutic library screen (AID 1346987). Note: nearly all actives have a fitted effect of over 65% in size. Note: potency is the fitted concentration of half-maximal effect. In outline: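 P-gp-mediated resistance screen: KB-8-5-11 cells treated 72 h with compounds in dose-response. CellTiter-Glo viability.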
A short description of experiment [7]: qHTS assay for measurement of the activity of small molecule inhibitors on Zika virus induced Caspase-3 activity in human iPSC derived neural progenitor cells (hNPCs) (AID 1224857). Note: % of control where 0% means no effect; nearly all actives have a fitted effect of over 65% in size. Put shortly: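 hNPCs seeded 350 cells/well, cultured 16–20 h; compounds added 1 h before ZIKV (2 FFU/cell), 37 C 6 h. Caspase-Glo 3/7 luminescence after 30 min RT; % inhibition from induction scaled to uninfected (0%) and infected (100%) wells.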

Experiment [8] can be described thus: qHTS assay for measurement of the activity of small molecule inhibitors on Zika virus induced Caspase-3 activity in human astrocytoma cells (AID 1224859).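 Note: plate controls were ZIKV-infected untreated cells for no effect and uninfected cells for full effect.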 Put shortly: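 Luminescence read-out (Caspase-Glo 3/7, 30 min RT) of caspase activity in SNB-19 cells infected 6 h with ZIKV, 2 FFU/cell, after 1 h compound pretreatment; % inhibition from induction normalised to uninfected (0%) and infected (100%) wells.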

A short description of experiment [9]: qHTS Screen of the MIPE 4.0 Collection Against Ewings Sarcoma (TC32) (AID 1259256). Note: nearly all actives have a fitted effect of over 45% in size. Note: potency is the fitted concentration of half-maximal effect. Put shortly:
as §1

Experiment [10] can be described thus: P-glycoprotein substrates identified in KB-3-1 adenocarcinoma cell line, qHTS therapeutic library screen (AID 1346986). Note: nearly all actives have a fitted effect of over 60% in size. Put shortly:
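Counter-screen: cherry-picked hits retested in the KB pair and in HEK-293 pcDNA/MDR-19 cells ± tariquidar. Primary screen used 72 h CellTiter-Glo viability in KB-3-1 and KB-8-5-11.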

Our source for the cell viability, % of control (lower = more cytotoxic), viability (% of control) and Potency values is PubChem BioAssay (NCATS).

Values joined by “and” are separate entries in the source; they are usually repeats but may differ in a detail not shown here. Equal entries are not always repeated. Results filed as inconclusive are left out. Active and inactive are the calls of the source. Unless noted, calls come from the whole dose curve; as a rule, active = well fitted curve in the direction sought with a large enough effect; inconclusive = small, poorly fitted or top-dose-only effect, or another doubt; inactive = no such curve, though single readings can be large; an effect the other way counts as inactive or inconclusive.

For the compound `O=C1CCC[C@@H]2[C@H]3CCCN4CCC[C@@H](CN12)[C@@H]34`, the cell viability, % of control (lower = more cytotoxic) in experiment [1] was determined as 219%. The viability (% of control) in [2] amounted to 120%. Besides, the Potency result in experiment [3], in [4], in [5] and in experiment [6] was “inactive” in each case.

As for `C1=C2CCCN[C@H]2[C@@H]2C[C@H]1[C@@H]1CCCCN1C2`, the viability (% of control) in [2] amounted to 105%. The Potency result in experiment [7], in [8], in experiment [3], in [4], in [5] and in [6] was “inactive” throughout.

As for `COc1ccc(CC2NCCc3cc(OC)c(OC)cc32)cc1OC` (centres undefined), the viability (% of control) in experiment [2] is 102%. For the same compound, the Potency result in experiment [7], in [8], in [5], in experiment [9] and in experiment [6] was “inactive” throughout. For the same compound, the Potency in experiment [3] is 23.5 µM (active).

Regarding `CC[C@@]1(O)C(=O)OCc2c1cc1n(c2=O)Cc2cc3ccccc3nc2-1`, the viability (% of control) in [2] was found to be 3.88%. Further, the Potency result in [7] and in experiment [8] was “inactive” in each case. Also, the Potency in experiment [3] was 0.0132 µM (active); in [4], 0.0093 µM (active); in experiment [5], 0.0118 µM (active).

Take `CC(=O)OCC1=C(C(=O)O)N2C(=O)[C@@H](N)[C@@H]2SC1`: in experiment [1], the cell viability, % of control (lower = more cytotoxic) turned out to be 68.5%. Moreover, in experiment [2], the viability (% of control) is 15.5%. In addition, the Potency result in experiment [8], in [3], in experiment [4], in experiment [5] and in [9] was “inactive” throughout.

With `C=C1C[C@H]2[C@H]3CCC(=O)[C@@]3(C)CC[C@@H]2[C@@]2(C)C=CC(=O)C=C12`, the cell viability, % of control (lower = more cytotoxic) in experiment [1] came out at 12.4%. Further, the viability (% of control) in experiment [2] worked out at 32.6%. Moreover, the Potency result in experiment [7], in [8] and in [6] was “inactive” each time.

`Cc1c(C(=O)c2cccc3ccccc23)c2cccc3c2n1[C@H](CN1CCOCC1)CO3`: in [2], the viability (% of control) came out at 40%. Besides, the Potency result in experiment [7] and in experiment [8] was “inactive” each time. In addition, the Potency in experiment [4] was 26.4 µM (active); in experiment [5], 26.4 µM (active); in experiment [9], 26.4 µM (active); in experiment [6] it was 7.43 µM (active).

In the case of `O=C(N[C@H]1CN2CCC1CC2)c1ccc(Cl)cc1`, the viability (% of control) in experiment [2] amounted to 106%. The Potency entry in [7], in experiment [8], in experiment [10] and in [6] was “inactive” each time. Also, the Potency in [3] was 8.33 µM (active); in [4] it was 18.7 µM (active).

Take `CCNC(=O)C[C@@H]1N=C(c2ccc(Cl)cc2)c2cc(OC)ccc2-n2c(C)nnc21`: the viability (% of control) in [2] stood at 7.23%. For the same compound, the Potency entry in experiment [7] and in experiment [8] was “inactive” each time. Moreover, the Potency in experiment [3] was 3.32 µM (active); in experiment [4], 2.96 µM (active); in experiment [5] it was 7.43 µM (active); in experiment [9] it was 3.72 µM (active).

For `CSCC[C@@H](NC(=O)[C@@H](Cc1ccccc1)NC(=O)CNC(=O)CNC(=O)[C@@H](N)Cc1ccc(O)cc1)C(=O)O`, the viability (% of control) in experiment [2] is 134%. Further, the Potency result in experiment [7], in experiment [8], in experiment [3], in [4] and in experiment [5] was “inactive” throughout.

As for `CCNC(=O)CC1N=C(c2ccc(Cl)cc2)c2cc(OC)ccc2-n2c(C)nnc21` (centres undefined), the viability (% of control) in experiment [2] amounted to 11.7%. Moreover, the Potency entry in experiment [7], in experiment [8], in experiment [10] and in experiment [6] was “inactive” in each case. For the same compound, the Potency in experiment [3] was 13.2 µM (active); in experiment [4], 16.6 µM (active); in experiment [5], 20.9 µM (active).

Consider `CC(=O)N(C)c1cccc(-c2ccnc3c(C(=O)c4cccs4)cnn23)c1`, for which, in [1], the cell viability, % of control (lower = more cytotoxic) was 111%. In addition, the viability (% of control) in experiment [2] is 72.5%. Moreover, the Potency result in [7], in [8] and in [10] was “inactive” in each case.

With `CC(=CCCC1=CCC(C2=CC(=O)OC2O)OC1O)CCC1=C(C)CCCC1(C)C` (centres undefined), the cell viability, % of control (lower = more cytotoxic) in experiment [1] was determined as 124%. For the same compound, the viability (% of control) in [2] is 103%. The Potency entry in experiment [8] and in experiment [6] was “inactive” each time. Besides, the Potency was 18.7 µM (active) in experiment [3] and 20.9 µM (active) in experiment [9].

In the case of `CCC(=O)OC1CCC2C3CCC4=CC(=O)CC[C@@]4(C)C3CC[C@]12C` (some centres undefined), the viability (% of control) in experiment [2] is 105%. The Potency result in experiment [7], in experiment [8], in experiment [3], in [4], in experiment [5] and in experiment [9] was “inactive” throughout. The Potency result in experiment [10] was “inactive”.

For the compound `NC1CC1c1ccccc1` (centres undefined), in experiment [2], the viability (% of control) stood at 95.2%. Besides, the Potency result in experiment [7], in [8], in experiment [4], in [5] and in [6] was “inactive” in each case.

For `CC(C)(O)C(=O)Nc1ccc([N+](=O)[O-])c(C(F)(F)F)c1`, the cell viability, % of control (lower = more cytotoxic) in experiment [1] amounted to 21%. Moreover, the viability (% of control) in experiment [2] was found to be 14.7%. Moreover, the Potency entry in [8] and in experiment [6] was “inactive” throughout. In addition, the Potency was 14.8 µM (active) in experiment [3] and 23.5 µM (active) in experiment [4].

`C[C@]12CC[C@@H]3[C@@H](CCC4=CC(=O)CC[C@@H]43)[C@@H]1CC[C@@H]2OC(=O)CCc1ccccc1`: the cell viability, % of control (lower = more cytotoxic) in experiment [1] came to 119%. Besides, the viability (% of control) in experiment [2] stood at 104%. Further, the Potency result in [8] and in [3] was “inactive” throughout. The Potency is 9.35 µM (active) in experiment [4] and 5.8 µM (active) in [6].

Turning to `Cc1[nH]nc2ccc(-c3cncc(OC[C@@H](N)Cc4c[nH]c5ccccc45)c3)cc12`, the viability (% of control) in experiment [2] was found to be 1.66%. The Potency result in experiment [7] and in [8] was “inactive” throughout. Also, the Potency was 0.209 µM (active) in experiment [3]; 0.372 µM (active) in [4]; 2.09 µM (active) in [5]; 4.69 µM (active) in experiment [9]; 526 nM (active) and 5.17 µM (active) in experiment [6].

In the case of `CCOC(=O)c1c(C(C#N)=CN)c2ccc(Cl)c(Cl)c2n1C`, in experiment [2], the viability (% of control) came to 94.3%. Moreover, the Potency result in experiment [7], in [8], in [4], in [5] and in [9] was “inactive” in each case.

For `CC(=Cc1csc(C)n1)[C@@H]1C[C@H]2O[C@@H]2CCC[C@H](C)[C@@H](O)[C@@H](C)C(=O)C(C)(C)[C@@H](O)CC(=O)O1`, in [2], the viability (% of control) turned out to be 26.8%. Also, the Potency entry in experiment [7], in experiment [8], in experiment [3], in [4], in [5] and in [9] was “inactive” in each case. In addition, in experiment [6], the Potency was 0.001 µM (active).

As for `O=c1[nH]c2ccc(Cl)cc2c(N[C@@H]2CN3CCC2CC3)c1-c1nc2ccccc2[nH]1`, the cell viability, % of control (lower = more cytotoxic) in [1] was found to be 2.72%. The viability (% of control) in [2] was found to be 2.3%. Further, the Potency entry in [8] is “inactive”. Moreover, the Potency was 1.66 µM (active) in experiment [3], 0.0418 µM (active) in experiment [4], 0.0743 µM (active) in [5] and 1.66 µM (active) in experiment [6].

Consider `COc1ccc(N(C(=O)Oc2c(C)cccc2C)c2ccnc(Nc3ccc(N4CCN(C)CC4)cc3)n2)c(OC)c1`, for which, in experiment [2], the viability (% of control) worked out at 13.7%. Also, the Potency entry in experiment [7] and in experiment [8] was “inactive” each time. Further, the Potency in [3] was 1.87 µM (active); in experiment [4] it was 2.35 µM (active); in [5] it was 2.64 µM (active); in experiment [9], 2.64 µM (active).

On to `CCN1CCN(C(=O)Cc2ccc(Nc3ncc(F)c(Nc4ccc(C(=O)Nc5ccccc5Cl)cc4)n3)cc2)CC1`, for which the cell viability, % of control (lower = more cytotoxic) in [1] stood at 2.73%. Besides, in experiment [2], the viability (% of control) was found to be 2.31%. For the same compound, the Potency entry in [8] was “inactive”. For the same compound, the Potency is 8.33 µM (active) in experiment [3]; 5.9 µM (active) in experiment [4]; 2.96 µM (active) in experiment [5]; 4.18 µM (active) in experiment [9]; 2.96 µM (active) and 1.16 µM (active) in [6].
